# PubChem BioAssay (NCI)
# About 83,000 compounds went through this panel and 20% of them were active in at least one assay; those are over-represented in the sample as a whole.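 Negative percent growth values reflect cell death: -40 means 40% of the cells present at the start died, and -100 means all died.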 Calls of active or inactive are those of the source. The calls were made as follows: active = growth percent below 10; inactive = the rest.
# Tests used:
# Test in all cases: NCI-60 one-dose screen, 48 h (100 = growth as untreated, 0 = no growth, -100 = all killed)
# Details in all cases: 10 µM unless noted
# SK-MEL-2 melanoma = tested on: SK-MEL-2 melanoma
# EKVX NSCLC = tested on: EKVX NSCLC
# SN12C renal = tested on: SN12C renal
# UO-31 renal = tested on: UO-31 renal
# TK-10 renal = tested on: TK-10 renal
# ACHN renal = tested on: ACHN renal
# CAKI-1 renal = tested on: CAKI-1 renal
# A498 renal = tested on: A498 renal
# SR leukemia = tested on: SR leukemia
# RPMI-8226 leukemia = tested on: RPMI-8226 leukemia
# OVCAR-8 ovarian = tested on: OVCAR-8 ovarian
# OVCAR-5 ovarian = tested on: OVCAR-5 ovarian
# OVCAR-4 ovarian = tested on: OVCAR-4 ovarian
# SK-OV-3 ovarian = tested on: SK-OV-3 ovarian
# IGROV1 ovarian = tested on: IGROV1 ovarian
# OVCAR-3 ovarian = tested on: OVCAR-3 ovarian
# HS 578T breast = tested on: HS 578T breast
# NCI/ADR-RES ovarian = tested on: NCI/ADR-RES ovarian
# MOLT-4 leukemia = tested on: MOLT-4 leukemia
SMILES,growth (SK-MEL-2 melanoma),growth (EKVX NSCLC),growth (SN12C renal),growth (UO-31 renal),growth (TK-10 renal),growth (ACHN renal),growth (CAKI-1 renal),growth (A498 renal),growth (SR leukemia),growth (RPMI-8226 leukemia),growth (OVCAR-8 ovarian),growth (OVCAR-5 ovarian),growth (OVCAR-4 ovarian),growth (SK-OV-3 ovarian),growth (IGROV1 ovarian),growth (OVCAR-3 ovarian),growth (HS 578T breast),growth (NCI/ADR-RES ovarian),growth (MOLT-4 leukemia)
COC(=O)c1c2c(c(C)[n+]([O-])c1C)C(=O)C(NCc1ccc(F)cc1)=CC2=O,30.6% (inactive),58.8% (inactive),-2.05% (active),71.9% (inactive),81.4% (inactive),48.3% (inactive),50.7% (inactive),98.6% (inactive),9.28% (active),26.9% (inactive),-5.16% (active),46.2% (inactive),-38.5% (active),84.1% (inactive),17.6% (inactive),-21% (active),82.6% (inactive),10% (inactive),
Cc1ccc(/C=C/c2c(C(=O)/C=C/c3ccc(C(F)(F)F)cc3)c(C)nc3ccccc23)cc1,-20% (active),-31.6% (active),-61.7% (active),-98% (active),-71.1% (active),-100% (active),-91.1% (active),-80.8% (active),,-26.8% (active),4.18% (active),-39.6% (active),-74.1% (active),-47.5% (active),-80.1% (active),-86.3% (active),-13.2% (active),-0.26% (active),-4.49% (active)
Cc1ccc(Nc2nc(N)nc(CSCC(=O)NN)n2)cc1,109% (inactive),102% (inactive),94.6% (inactive),88.2% (inactive),115% (inactive),101% (inactive),89.8% (inactive),77.7% (inactive),87% (inactive),101% (inactive),103% (inactive),103% (inactive),93.7% (inactive),101% (inactive),99.5% (inactive),105% (inactive),90.9% (inactive),104% (inactive),
Cc1c(O)cc(-c2cnc(N/N=C\c3ccc(Cl)cc3)s2)c(O)c1C,101% (inactive),64.3% (inactive),87.5% (inactive),75.5% (inactive),120% (inactive),100% (inactive),92% (inactive),103% (inactive),58.3% (inactive),41.5% (inactive),60.7% (inactive),102% (inactive),61.7% (inactive),104% (inactive),83.5% (inactive),90.3% (inactive),77.6% (inactive),80.5% (inactive),
C[C@H](NC(=O)[C@@H]1CSSC[C@@H](NC(=O)c2nc3ccccc3cc2O)C(=O)NCC(=O)N1C)c1ccccc1,62.2% (inactive),42% (inactive),-17.7% (active),63.8% (inactive),59.9% (inactive),44.7% (inactive),83.2% (inactive),112% (inactive),-17.5% (active),22.6% (inactive),26.3% (inactive),45.6% (inactive),94.3% (inactive),71.7% (inactive),71.6% (inactive),-51.4% (active),33% (inactive),91.5% (inactive),
CN1CCN(CCCOc2ccc3nc(Nc4ccc(F)c(F)c4)ccc3c2)CC1,54.4% (inactive),61.7% (inactive),68% (inactive),47.4% (inactive),41.7% (inactive),44.3% (inactive),73.3% (inactive),33.4% (inactive),-6.22% (active),28.8% (inactive),53.1% (inactive),41% (inactive),51.2% (inactive),49.6% (inactive),58.9% (inactive),67.4% (inactive),33.8% (inactive),70.6% (inactive),
O=[N+]([O-])c1ccc(C2CC(c3ccccc3)=Nc3ccccc3S2)cc1 (configuration not stated),107% (inactive),112% (inactive),103% (inactive),56.4% (inactive),148% (inactive),103% (inactive),93.6% (inactive),114% (inactive),30.9% (inactive),-6.89% (active),94.9% (inactive),113% (inactive),93.5% (inactive),100% (inactive),58.7% (inactive),83.9% (inactive),93.3% (inactive),95.1% (inactive),
O=C(O)CN1C(=O)CCC1=O,118% (inactive),95.4% (inactive),102% (inactive),102% (inactive),107% (inactive),96% (inactive),102% (inactive),97.4% (inactive),112% (inactive),,99.4% (inactive),101% (inactive),,104% (inactive),118% (inactive),115% (inactive),115% (inactive),112% (inactive),
COC(=O)[C@]12CC[C@@H](C)[C@H](C)[C@@H]1C1=CC[C@@H]3[C@@]4(C)C(C=O)=C[C@@](C)(COC(=O)c5ccco5)C4=CC[C@@]3(C)[C@]1(C)CC2,-42.1% (active),11% (inactive),17.1% (inactive),-55.3% (active),6.65% (active),-33.9% (active),14.3% (inactive),22.2% (inactive),-8.74% (active),4.82% (active),19.6% (inactive),8.46% (active),18.6% (inactive),27.8% (inactive),26.5% (inactive),-92.6% (active),3.14% (active),23.7% (inactive),
c1ccc(Nc2nc(-c3ccccn3)cs2)nc1,27.6% (inactive),30.7% (inactive),13.4% (inactive),0.382% (active),37% (inactive),1.7% (active),-13.3% (active),28.3% (inactive),,14.6% (inactive),14.4% (inactive),53% (inactive),,29.5% (inactive),9.37% (active),39.7% (inactive),42.9% (inactive),-0.82% (active),14.2% (inactive)
O=c1[nH]c2ccccc2n1C1CCN(CCOc2ccccc2)CC1,83.3% (inactive),99.7% (inactive),97.3% (inactive),64.6% (inactive),98.7% (inactive),90.9% (inactive),98.8% (inactive),63.7% (inactive),,41.5% (inactive),79% (inactive),104% (inactive),66.7% (inactive),91.8% (inactive),,65.4% (inactive),54.6% (inactive),94.1% (inactive),86.4% (inactive)
Cc1ccc(S(=O)(=O)n2cc(CNc3ccc(N4CCOCC4=O)cc3)c3ccccc32)cc1,102% (inactive),98.5% (inactive),84.3% (inactive),43.3% (inactive),65.2% (inactive),46.7% (inactive),30.4% (inactive),-51.1% (active),,67.9% (inactive),81.7% (inactive),30.1% (inactive),62.3% (inactive),87.4% (inactive),67.5% (inactive),86.8% (inactive),89.6% (inactive),78% (inactive),82.7% (inactive)
CC(C)(C)CC(C)(C)Nc1c(-c2ccncc2)nc2cnccn12,106% (inactive),93.1% (inactive),102% (inactive),86.7% (inactive),99.2% (inactive),87.7% (inactive),80.6% (inactive),90.9% (inactive),,,,93.7% (inactive),84% (inactive),92.8% (inactive),99.8% (inactive),102% (inactive),92.2% (inactive),99.5% (inactive),94.1% (inactive)
O=C(O)C1CCC(=O)N1C(=O)OCc1ccccc1 (configuration not stated),103% (inactive),97.8% (inactive),90.1% (inactive),88.7% (inactive),88.7% (inactive),96.3% (inactive),83.4% (inactive),123% (inactive),89.4% (inactive),88.8% (inactive),96.3% (inactive),92.6% (inactive),101% (inactive),109% (inactive),110% (inactive),118% (inactive),136% (inactive),98.4% (inactive),
Cc1c2c(c(C)c3c1oc1cc(O)ccc13)C(=O)N(CCN1CCCCC1)C2=O,105% (inactive),101% (inactive),85.9% (inactive),74.9% (inactive),96.7% (inactive),84.3% (inactive),76.3% (inactive),106% (inactive),,74.6% (inactive),64.2% (inactive),114% (inactive),94.1% (inactive),105% (inactive),82.8% (inactive),99.1% (inactive),89.8% (inactive),81.7% (inactive),80.4% (inactive)
CC1(C)CC(=O)CC2(C1)N=C(N)Nc1nc3ccccc3n12 (configuration not stated),100% (inactive),102% (inactive),100% (inactive),96.6% (inactive),105% (inactive),91.9% (inactive),105% (inactive),99.7% (inactive),,94.4% (inactive),104% (inactive),98.7% (inactive),91.7% (inactive),101% (inactive),90.5% (inactive),111% (inactive),137% (inactive),106% (inactive),82.3% (inactive)
